Source: PubChem BioAssay (National Center for Advancing Translational Sciences (NCATS))
TDP1 cell CPT: DT40-hTDP1 cell growth loss with CPT. chicken DT40 Tdp1-/-;hTDP1 cells + 20 nM CPT, ATP luminescence, 48 h. 12% of 420,000 active. Potency, µM (highest dose often 46.2 µM), for the others: top-dose activity change, negative = growth inhibition, hits mostly inhibitors; note: potency is the fitted concentration of half-maximal effect; nearly all actives have a fitted effect of over 55% in size
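Chicken DT40 Tdp1-/- cells complemented with human TDP1, 400 cells/well, exposed to compounds plus 20 nM camptothecin for at least 48 h at 37 C; viability read as ATP content by CellTiter-Glo luminescence.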
DT40 TDP1 no CPT: qHTS for Inhibitors of human tyrosyl-DNA phosphodiesterase 1 (TDP1): qHTS in cells in absence of CPT; AID 686978, 2013; DT40 Tdp1-/- hTDP1 cells, no CPT, ATP luminescence, 48 h; Potency, µM (highest dose often 46.2 µM), inactives show at the top dose activity change, negative = growth inhibition, most hits filed as inhibitors; 15% of 420,000 active; note: potency is the fitted concentration of half-maximal effect; nearly all actives have a fitted effect of over 55% in size
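Seeded 400 DT40-hTDP1 cells/well (vehicle DMSO, no 20 nM CPT); pinned compounds; ≥48 hr at 37 °C; CellTiter-Glo luminescence as viability measure.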
HT1080 IDH1KD tx: HT-1080 IDH1 knockdown cell toxicity (counter line). HT-1080 IDH1 knockdown viability, ATP luminescence, 48 h. 2% of 360,000 active. Potency, µM (titrated, usually from 46.1 µM), inactives show at the top dose activity, negative = toxicity, actives largely listed as cytotoxic;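 note: potency is the fitted concentration of half-maximal effect; 0% = DMSO wells and -100% = cell-free medium wells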
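Cytotoxicity counter-line: IDH1KD HT-1080, 48 h, CellTiter-Glo. Curves classed by r2, magnitude and activity.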
HT1080NT lethal: kills 2HG-producing HT-1080-NT fibrosarcoma cells; HT-1080-NT fibrosarcoma viability, CellTiter-Glo ATP luminescence, 48 h; Potency, µM (top dose mostly 46.1 µM), without a hit: top-dose activity, negative = less viability, hits mostly cytotoxic; 1.6% of 360,000 active; AID 686970;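 note: NT is the 2HG producing partner of a matched IDH1 knockdown line; potency is the fitted concentration of half-maximal effect; 0% = DMSO-treated cells and -100% = media-only wells without cells; nearly all actives have a fitted effect of over 55% in size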
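Luminescent CellTiter-Glo readout after 48 hours of compound exposure at 37 degrees C defined viability of HT-1080-NT cells. Activity was normalized to DMSO wells and cell-free media wells; concentration-response curves were fitted and assigned curve classes.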
IL1B secr inh: inhibitors of inflammasome signaling (IL-1 beta secretion); THP-1 LPS/ATP IL-1B secretion, AlphaLISA, 16 h; active compounds read low; activity change, % at 57.5 µM; 4.7% of 360,000 active; in the data active = activity change below about -50%; inconclusive = mostly about -30% to -49%
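THP-1 cells pretreated 1 hr with compounds (up to 57.5 uM final), then stimulated with LPS (250 ng/mL final) plus ATP (1.25 mM final); secreted IL-1B measured by AlphaLISA after 16 hr, decreased signal indicating inhibition.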
* marks the source's active call; other numbers are inactive results; ? = inconclusive; · = no result shown; [ ] = another dose, or the depositor's remark. Most compounds without a hit are left out; they make up all but 19% or so of the library. Unless noted, calls come from the whole dose curve; as a rule, active = well fitted curve in the direction sought with a large enough effect; inconclusive = small, poorly fitted or top-dose-only effect, or another doubt; inactive = no such curve, though single readings can be large; an effect the other way counts as inactive or inconclusive. Unless noted, % is set by controls: 0 for no effect and ±100 for the full control effect.

SMILES | TDP1 cell CPT | DT40 TDP1 no CPT | HT1080 IDH1KD tx | HT1080NT lethal | IL1B secr inh
Cc1cc(C(=O)COC(=O)c2cccnc2Cl)c(C)n1C | 1% | 12% | 13% | 13% | 15
CCOC(=O)c1ccccc1NS(=O)(=O)c1ccc(C)cc1 | ? | ? | ? | -25% | -8
Cc1ccc(C)c(S(=O)(=O)c2cn(C)c3cc(N4CCCCC4C)c(F)cc3c2=O)c1 (stereo not drawn) | 21µM* | 21µM* | · | · | ·
COCCn1c(C)cc(C(=O)COC(=O)c2ccc([N+](=O)[O-])o2)c1C | ? | -7% | -16% | 7% | -18
COc1ccc([N+](=O)[O-])cc1NC(=O)COC(=O)c1ccccn1 | -4% | -17% | 8% | 29% | 12
Nc1ncnc2c1ncn2[C@@H]1O[C@H](CO)C[C@H]1O | 8.2µM* | 7.3µM* | -26% | -36% | -19
CCn1c(SCc2ccc(F)cc2Cl)nc(=O)c2c(C(=O)OC)cc(C3CC3)nc21 | 16µM* | 18µM* | · | · | ·
O=C(NCc1ccccc1)C1=C[C@@H](c2coc3ccccc3c2=O)C[C@@H](OCc2ccc(CO)cc2)O1 | 10µM* | 9.2µM* | -16% | -16% | -9
CCN(CC)S(=O)(=O)c1cc(NC(=O)CSc2n[nH]c(N)n2)ccc1C | 0% | 1% | 9% | 0% | 53
CCCSc1ncc(Cl)c(C(=O)Nc2c(C(=O)c3ccc(F)cc3)oc3ccccc23)n1 | 19% | -6% | · | · | ·
CC1CC(C)C[N+](=C2C=C(N3CCCC3)CC(C)(C)C2)C1 (stereo not drawn) | 0.21µM* | 0.0082µM* | ? | 9.2µM* | ?
COc1cc(NC(=O)c2cc(C3CC3)nc3c2c(C)nn3-c2ccc(C)cc2)cc(OC)c1 | ? | 6.5µM* | · | · | ·
CCOC(=O)Cn1c(=O)c2c(nc3n2CCN3c2ccc(CC)cc2)n(C)c1=O | -1% | -19% | · | · | ·
COc1ccccc1OCCC(=O)OCC(=O)Nc1ccc2c(c1)OCO2 | -24% | ? | -3% | -2% | -14
CCCCCCCCOC(=O)c1c(CSC(=N)N)n(C)c2cc(Br)c(OC(C)=O)cc12 | 6.5µM* | 7.3µM* | ? | ? | -3
Cc1nc([N+](=O)[O-])c(Br)n1CC(=O)c1ccc(Br)cc1 | 7.3µM* | 8.2µM* | ? | 21µM* | -84*
CCC(C)Sc1cccc(-c2nc3ccc(Cl)cn3c2NCc2ccccc2)c1 (stereo not drawn) | 23µM* | 16µM* | ? | ? | -54*
Cc1c([N+](=O)[O-])cc(N2C(=O)C=CC2=O)cc1[N+](=O)[O-] | 0.73µM* | 1.6µM* | 13% | -3% | -15
CC(C)C(=O)n1nc(-c2cccnc2)nc1NCc1ccc(F)cc1 | -1% | 4% | 6% | 1% | 0
CCc1ccc(CCC(=O)Nc2ncc(Cc3ccccc3Cl)s2)o1 | 5.2µM* | 5.8µM* | 4.6µM* | 6.5µM* | -1
CCOC(=O)c1nn(-c2ccccc2C)c(=O)cc1OCC(=O)Nc1cccc(OC)c1 | -22% | -11% | 4% | 5% | 56
O=C(NCCCN1CCN(c2ccc(F)cc2)CC1)NC12CC3CC(CC(C3)C1)C2 | 16µM* | 21µM* | 15µM* | 16µM* | ?
Cc1cc(C)c(S(=O)(=O)N2CCN(C(=O)c3c(C)nn(-c4ccccc4)c3Cl)CC2)c(C)c1 | ? | ? | -1% | -5% | ?
COc1ccc2[nH]c3c(c2c1)CC(C)NC3=O (stereo not drawn) | ? | 7.3µM* | -3% | 0% | ?
CCc1ccc(-c2c(C)sc(NC(C)=O)c2C(N)=O)cc1 | ? | 23µM* | -24% | -12% | ?
CCC1CN(C(=O)N2CCC(C(=O)N3CCN(c4ccccc4F)CC3)CC2)c2ccccc2O1 (stereo not drawn) | 16µM* | 16µM* | · | · | ·
